From PubChem BioAssay (NCI)
Compounds without any hit were thinned out: in the full panel of roughly 83,000, 20% have a hit.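 Plates (96-well) were seeded with cells, treated with compound at one concentration, and incubated for 48 hours before percent growth was determined.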 Values without a mark were called inactive. The source made the active and inactive calls. Rule for the calls: active = growth percent below 10; inactive = the rest.

Legend:
Assay in all cases: NCI-60 one-dose screen, 48 h (100 = growth as untreated, 0 = no growth, -100 = all killed)
Conditions in all cases: 10 µM unless noted
HCT-15 colon = system: HCT-15 colon
HT29 colon = system: HT29 colon
SNB-75 CNS = system: SNB-75 CNS
SNB-19 CNS = system: SNB-19 CNS
U251 CNS = system: U251 CNS
PC-3 prostate = system: PC-3 prostate
SK-MEL-5 melanoma = system: SK-MEL-5 melanoma
UACC-62 melanoma = system: UACC-62 melanoma
LOX IMVI melanoma = system: LOX IMVI melanoma
SK-MEL-2 melanoma = system: SK-MEL-2 melanoma
EKVX NSCLC = system: EKVX NSCLC
SN12C renal = system: SN12C renal
UO-31 renal = system: UO-31 renal
TK-10 renal = system: TK-10 renal
ACHN renal = system: ACHN renal
CAKI-1 renal = system: CAKI-1 renal
A498 renal = system: A498 renal
CCRF-CEM leukemia = system: CCRF-CEM leukemia
MOLT-4 leukemia = system: MOLT-4 leukemia
SK-MEL-28 melanoma = system: SK-MEL-28 melanoma

Compound | growth (HCT-15 colon) | growth (HT29 colon) | growth (SNB-75 CNS) | growth (SNB-19 CNS) | growth (U251 CNS) | growth (PC-3 prostate) | growth (SK-MEL-5 melanoma) | growth (UACC-62 melanoma) | growth (LOX IMVI melanoma) | growth (SK-MEL-2 melanoma) | growth (EKVX NSCLC) | growth (SN12C renal) | growth (UO-31 renal) | growth (TK-10 renal) | growth (ACHN renal) | growth (CAKI-1 renal) | growth (A498 renal) | growth (CCRF-CEM leukemia) | growth (MOLT-4 leukemia) | growth (SK-MEL-28 melanoma)
CCCCCCCCCCCCCCCCCCOc1ccccc1CC(=O)NCC[N+]1(C)CCCC1 | 93.9% | 8.69% (active) | 45% | 35.2% | 6.79% (active) | 4.91% (active) | 73% | 43.2% | 53.4% | 62.4% | 92% | 29.8% | 85.1% | 25.9% | 95.8% | 74% | 71.5% | 18.8% | 14% | –
CSc1nnc(-c2cnn3c2NC(c2ccccc2)C3)n1-c1ccc(C(F)(F)F)cc1 (configuration not stated) | 35.1% | 28.4% | 66.7% | 66.9% | 58% | 46.3% | 31.3% | 40.3% | 61.3% | 50.2% | 56% | 78.5% | 53.7% | 70.6% | 52.3% | 32% | 46.8% | – | 41.9% | –
COC(C(=O)[C@@H](O)[C@@H](C)O)[C@@H]1Cc2cc3cc(O[C@H]4C[C@@H](O[C@H]5C[C@@H](O)[C@H](O)C(C)O5)[C@H](O)C(C)O4)c(C)c(O)c3c(O)c2C(=O)[C@H]1O[C@H]1C[C@@H](O[C@H]2C[C@@H](O[C@H]3C[C@@H](O)[C@H](OC)C(C)O3)[C@@H](O)C(C)O2)[C@H](O)C(C)O1 (some centres not stated) | 8.46% (active) | -13.6% (active) | -57% (active) | 12.4% | 2.99% (active) | 11.2% | -36.9% (active) | -35.4% (active) | -8.28% (active) | -43.7% (active) | 12.3% | 15.9% | -8.18% (active) | -2% (active) | – | 13.7% | -47.5% (active) | 9.56% (active) | -6.79% (active) | –
Cc1ccc(-c2nc(/C=C3/C(=O)Nc4ccccc43)c3ccccn23)cc1 | 26.5% | 42.3% | 88.9% | 99.6% | 85.2% | 78.3% | 82.9% | 84.5% | 77.1% | 39.3% | – | 82.6% | 54.3% | 88.9% | 16.6% | 48.8% | 104% | 84.3% | 72.2% | 133%
CN1CCN(Cc2ccc(NC(=O)c3cncc(C#Cc4cnc(N)c5ccccc45)c3)cc2C(F)(F)F)CC1 | -82.8% (active) | -14.5% (active) | -73% (active) | -78.5% (active) | -98.5% (active) | -53.1% (active) | -98.1% (active) | -91.4% (active) | -92.1% (active) | -81.6% (active) | – | -90.7% (active) | -89.7% (active) | -90% (active) | -100% (active) | – | -87% (active) | -6.38% (active) | 2.94% (active) | -92.9% (active)
CCNc1nc(-c2ccc(Cl)c(OC)c2)c(-c2ccnc(NCCCNS(=O)(=O)c3ccc(Cl)cc3)n2)s1 | 61.6% | 19.1% | 77.6% | 81.8% | 51.9% | 29.4% | 48.2% | 29.7% | 56.3% | -27.1% (active) | 75.4% | 66.5% | 64.9% | 43.7% | 74.1% | 59% | 66.8% | 31.6% | 22.2% | –
C=CCc1c2c(c(OC)c3ccoc13)C(=O)/C(=C/c1ccccc1OC)O2 | 45.2% | 44.6% | 35.8% | 73% | 46.2% | 55.2% | 98% | 46.4% | 38.3% | 58.4% | – | 62.1% | 65.7% | 52.9% | 59.3% | – | 46.2% | 37.5% | 45.8% | 81.1%
Cn1cc(-c2csc(-c3ccc(Cl)cc3)n2)c2cccnc21 | -31.9% [100 µM] (active) | -70.3% [100 µM] (active) | -82.5% [100 µM] (active) | -41.8% [100 µM] (active) | 4.92% [100 µM] (active) | -16.7% [100 µM] (active) | -86.9% [100 µM] (active) | -38.5% [100 µM] (active) | – | -22% [100 µM] (active) | -14.4% [100 µM] (active) | -42.7% [100 µM] (active) | -37.5% [100 µM] (active) | -26.1% [100 µM] (active) | -50.9% [100 µM] (active) | -29.3% [100 µM] (active) | -79.9% [100 µM] (active) | -18.8% [100 µM] (active) | 2.44% [100 µM] (active) | -63.9% [100 µM] (active)
CCN(c1ccc(Cl)cc1)c1nc(-c2ccc([N+](=O)[O-])cc2)cs1 | 98.1% | 91% | 96.8% | 95.4% | 102% | 92.6% | 99.7% | 79.8% | – | 101% | 79.5% | 98.5% | 71.9% | 115% | 95.9% | 79.6% | 63.8% | 101% | 96.9% | 105%
Cn1ccc2c3c(ccc21)CC3=O | 105% | 116% | 97.7% | 105% | 111% | 110% | 115% | 99.1% | – | 126% | 103% | 106% | 107% | 124% | 111% | 92.3% | 92.6% | 111% | 88.9% | 112%
O=C1c2cccc3cccc(c23)C(=O)N1N1C(=O)c2cccc3c(N4CCOCC4)ccc(c23)C1=O | 101% | 107% | 58.5% | 87.8% | 90.7% | 91.2% | 101% | 90.5% | – | 107% | 94.1% | 88.8% | 68.7% | 141% | 95% | 87.4% | 64.3% | – | 108% | 102%
Cc1ccc(/C=N/Nc2nc(Nc3ccccc3)nc(-n3nc(C)cc3C)n2)cc1 | 25.2% | 32.7% | 83.4% | 74.4% | 33.8% | 31.1% | -12.6% (active) | 44.9% | – | 32.6% | 27.3% | 48.9% | 20.1% | 3.47% (active) | 35.5% | -21.1% (active) | 58.5% | 41% | 42.3% | 68.6%
COc1ccc2cc(-c3ccc(NC(C)=O)c(=O)o3)ccc2c1 | 100% | 87.9% | 97.4% | 94.1% | 96% | 89.1% | 102% | 94.8% | 104% | 98.6% | – | 102% | 77.6% | 97.4% | 98.7% | 89.7% | 85% | 93.1% | 90.9% | –
COc1ccc(C(=O)Nc2ncc(Cc3cccc(Cl)c3)s2)cc1OC | 23.4% | 9.89% (active) | 19.8% | 34.2% | 28.4% | 27.4% | -25.9% (active) | 10.6% | – | 8.92% (active) | 34.1% | 39.9% | 31.2% | 38.5% | 16.8% | 12.8% | 0.53% (active) | 17.3% | 29.2% | 10.9%
O=C1/C(=C\c2cn(-c3ccccc3)nc2-c2ccc(-c3cccs3)cc2)CCc2ccccc21 | 37.8% | 29.5% | 45.8% | 61% | 66.2% | 78.1% | 66% | 47.7% | – | 70.4% | – | 66.8% | 54.2% | 101% | 79.5% | 41.2% | 10.3% | 48% | 49.1% | 68.8%
CCCCCCC1(C)NCCO1 (configuration not stated) | 103% | 106% | 97% | 94.9% | 92.4% | 94% | 112% | 86.7% | – | 109% | 112% | 103% | 83.7% | 111% | 103% | 92.9% | 96.1% | 90.2% | 104% | 110%
